Experiment [1] in a line: qHTS assay for measurement of the activity of small molecule inhibitors on Zika virus induced Caspase-3 activity in human iPSC derived neural progenitor cells (hNPCs) (AID 1224857). Also: nearly all actives have a fitted effect of over 65% in size. The method in brief:
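Cells were plated at 350 per well and grown 16 to 20 hours. Compound pretreatment lasted one hour, after which ZIKV (2 FFU/cell) was added for 6 hours. Percent inhibition was normalized between uninfected and infected controls.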

A short description of experiment [2]: qHTS assay for measurement of the activity of small molecule inhibitors on Zika virus induced Caspase-3 activity in human astrocytoma cells (AID 1224859). The procedure, abridged:
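Percent inhibition of virus-induced caspase-3/7 signal is calculated against uninfected and ZIKV-infected control cells. Cells are SNB-19, infected at 2 FFU/cell for 6 h after 1 h compound exposure.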
(In qHTS, concentration-response curves come from the screen itself.)

The nature of experiment [3]: qHTS assay to identify small molecule inhibitors of chordoma cells - UCH-2 (AID 1259356).
Experiment [4] is described as follows: P-glycoprotein substrates identified in KB-8-5-11 adenocarcinoma cell line, qHTS therapeutic library screen (AID 1346987). Also: nearly all actives have a fitted effect of over 65% in size. The method in brief:
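Luminescence from CellTiter-Glo, read 5 min after addition, quantified survival of KB-8-5-11 (P-gp-overexpressing) cells exposed to compounds for 72 h. AC50 was derived from concentration-response curves.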

Experiment [5] in a line: NS1 protein of Zika virus - qHTS assay to identify small molecule inhibitors in human HEK 293 cells (AID 1347053). Also: nearly all actives have a fitted effect of over 55% in size. The method in brief: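 In this cell-based screen, HEK 293 cultures received compound for one hour before Zika MR766 at MOI = 0.5. NS1 was quantified 24 hours later by TR-FRET, normalized to virus-free wells and infected wells.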
Experiment [6] can be described thus: qHTS of pediatric cancer cell lines to identify multiple opportunities for drug repurposing: Primary screen for TC32 cells (AID 1347089). Also: nearly all actives have a fitted effect of over 60% in size. Also: potency is read from the fitted curve at half-maximal effect. The procedure, abridged: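 In the primary qHTS, MIPE compounds were tested at 11 concentrations (0.78 nM to 46 µM) and NPC compounds at 8 (0.59 nM to 46 µM) on TC32 cells for 48 h. CellTiter-Glo luminescence gave viability.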

Experiment [7] can be described thus: P-glycoprotein substrates identified in KB-3-1 adenocarcinoma cell line, qHTS therapeutic library screen (AID 1346986). Also: nearly all actives have a fitted effect of over 60% in size. Particulars: KB-3-1 parental cells viability, CellTiter-Glo, 72 h; at 44.5 µM (top of the series). The procedure, abridged: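 In 1536-well format, 500 cells/well received pinned compound titrations and were incubated 72 h, 5% CO2. Viability was read by CellTiter-Glo; cytotoxic if AC50 < 10 uM and efficacy >50%.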

Experiment [8] concerns the target Atrial natriuretic peptide receptor 1 (Homo sapiens) (UniProt P16066). As to the kind of experiment: Natriuretic polypeptide receptor (hNpr1) antagonism - Pilot screen (AID 1347049; calls by dose curve;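 also: agonist-evoked cGMP luminescence read 20 min after hNppA addition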). The procedure, abridged: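 cGMP-sensor HEK293/hNpr1 cells, 1500/well, plated overnight at 37C. 2% GloSensor reagent, 2 h RT. Compound (23 nL pin transfer) 30 min RT, baseline luminescence pre-read. 0.1 nM hNppA, 20 min RT, post-read.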

Experiment [9] deals with Atrial natriuretic peptide receptor 2 (Homo sapiens) (UniProt P20594). The experiment in a line: Natriuretic polypeptide receptor (hNpr2) antagonism - Pilot subtype selectivity assay (AID 1347050; calls by dose curve). The procedure, abridged: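 Luminescence from a genetically encoded cGMP luciferase biosensor in hNpr2-expressing HEK293 cells is read before and 20 min after adding 1 nM hNppC. Test compounds, in interplate 1:5 titrations, are added 30-50 min ahead of the agonist.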
Sequence of Atrial natriuretic peptide receptor 2 (Homo sapiens) (P20594 whole entry, looked up): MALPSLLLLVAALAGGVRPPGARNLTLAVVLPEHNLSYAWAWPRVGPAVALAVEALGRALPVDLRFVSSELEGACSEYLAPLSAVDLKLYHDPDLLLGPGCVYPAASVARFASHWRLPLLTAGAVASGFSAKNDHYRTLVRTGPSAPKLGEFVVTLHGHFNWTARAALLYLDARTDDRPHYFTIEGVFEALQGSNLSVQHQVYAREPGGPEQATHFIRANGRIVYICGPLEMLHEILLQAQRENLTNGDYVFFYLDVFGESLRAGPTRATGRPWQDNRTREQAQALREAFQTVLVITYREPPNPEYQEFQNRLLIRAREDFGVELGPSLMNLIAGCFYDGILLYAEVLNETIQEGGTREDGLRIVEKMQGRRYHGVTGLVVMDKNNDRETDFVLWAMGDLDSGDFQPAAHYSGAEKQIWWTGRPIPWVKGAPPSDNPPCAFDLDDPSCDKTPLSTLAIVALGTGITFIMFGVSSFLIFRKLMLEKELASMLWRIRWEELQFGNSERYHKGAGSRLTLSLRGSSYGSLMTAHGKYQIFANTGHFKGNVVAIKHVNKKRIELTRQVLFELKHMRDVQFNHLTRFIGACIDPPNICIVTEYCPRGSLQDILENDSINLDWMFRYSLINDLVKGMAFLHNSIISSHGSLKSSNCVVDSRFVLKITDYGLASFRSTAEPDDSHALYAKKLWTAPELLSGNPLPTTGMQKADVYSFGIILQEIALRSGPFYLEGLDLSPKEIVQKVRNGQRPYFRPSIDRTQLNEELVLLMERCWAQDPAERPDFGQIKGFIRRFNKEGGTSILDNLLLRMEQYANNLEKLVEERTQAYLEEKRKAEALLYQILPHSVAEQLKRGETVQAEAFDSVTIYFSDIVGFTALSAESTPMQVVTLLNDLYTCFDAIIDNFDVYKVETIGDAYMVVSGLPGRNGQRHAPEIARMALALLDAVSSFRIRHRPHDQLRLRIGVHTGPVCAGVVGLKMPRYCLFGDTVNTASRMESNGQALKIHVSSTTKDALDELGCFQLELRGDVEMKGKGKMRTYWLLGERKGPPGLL

Experiment [10] concerns the target Parathyroid hormone/parathyroid hormone-related peptide receptor (Homo sapiens) (UniProt Q03431). The experiment in a line: qHTS for PTHR1 Agonists: Optimization Screen against the NCGC LOPAC library (AID 1347079).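 Also: GloSensor cAMP luminescence in HEK-293 GP2 cells expressing human PTHR1 with IBMX.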 The method in brief:
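HEK-293 GP2 cells, PTHR1 + GloSensor cAMP; 3000 cells/well, o/n. Luciferin + IBMX 0.5mM each (stock), 1 hr 37C. Cpd titration, 1 hr 37C. Lum after 15 min RT. Ctrl M-PTH(1-15) top 10uM.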

Experiment [11] deals with T1, Tyrosine-protein phosphatase non-receptor type substrate 1 (Homo sapiens) + Leukocyte surface antigen CD47 (Homo sapiens) (UniProt P78324+Q08722). The experiment in a line: CD47-SIRPalpha protein protein interaction - LANCE assay qHTS validation (AID 1347057; active = well fitted curve in the direction sought with a large enough effect in the signal ratio, with a control signal flat, not every such curve was filed as active; the % refers to the signal ratio). The method in brief:
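Inhibition of soluble CD47/SIRPalpha ectodomain association by titrated compounds, measured as 665/615 nm time-resolved FRET ratio after sequential 30 min room-temperature incubations.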
A general note: Time-resolved FRET reads energy transfer from a long-lived donor to a nearby acceptor.

Experiment [12] deals with T1, Tyrosine-protein phosphatase non-receptor type substrate 1 (Homo sapiens) + Leukocyte surface antigen CD47 (Homo sapiens). As to the kind of experiment: CD47-SIRPalpha protein protein interaction - HTRF assay qHTS validation (AID 1347058; active = well fitted curve in the direction sought with a large enough effect in the signal ratio, not every such curve was filed as active; the % refers to the signal ratio). The method in brief:
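Soluble extracellular domains (6His-CD47, Avi-tag-biotinylated SIRPalpha) in PBS pH 7.4 with 0.05% IGEPAL CA-630. Compounds were preincubated 30 min at RT with CD47 and anti-His-Eu, then SIRPalpha and SAV-XL665 were added. TR-FRET 665/615 ratio.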

Experiment [13] has the same target. As to the kind of experiment: CD47-SIRPalpha protein protein interaction - Alpha assay qHTS validation (AID 1347059).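 Also: bead proximity luminescence from CD47 binding SIRPalpha after compound preincubation with SIRPalpha.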 The method in brief:
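SIRPalpha-biotin 25 nM + cpd, 30 min RT, dark; add CD47-His 12.5 nM, 30 min; add Ni-NTA/SAV beads 10 ug/mL, 30 min; AlphaScreen. Buffer PBS pH 7.4 + 0.05% IGEPAL CA-630. Non-biotinylated SIRPalpha as control inhibitor.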

Inconclusive results are not listed. Active and inactive are the calls of the source. Unless noted, calls follow the shape of the dose curve; as a rule, active = well fitted curve in the direction sought with a large enough effect; inconclusive = small, poorly fitted or top-dose-only effect, or another doubt; inactive = no such curve, though single readings can be large; an effect the other way counts as inactive or inconclusive. Numbered stars: 1 amine (or outer) side, 2 acyl side, 3 side chain; on linkers, the order of the positions; unused ones are H or OH. Bridge positions count the residues as written; N and C are the ends. Square brackets hold non-standard residues; d marks the D form. Peptide text beside a SMILES is read from it. I, II: the chains in the order shown. Actinocin(9to1) = Cc1c2oc3c(C)ccc(C(=O)[*:1])c3nc-2c(C(=O)[*:2])c(N)c1=O; NMeV = CN[C@H](C(=O)O)C(C)C; Sar = CNCC(=O)O

T1 sequence (P78324 whole entry, looked up, the tested form may be a part): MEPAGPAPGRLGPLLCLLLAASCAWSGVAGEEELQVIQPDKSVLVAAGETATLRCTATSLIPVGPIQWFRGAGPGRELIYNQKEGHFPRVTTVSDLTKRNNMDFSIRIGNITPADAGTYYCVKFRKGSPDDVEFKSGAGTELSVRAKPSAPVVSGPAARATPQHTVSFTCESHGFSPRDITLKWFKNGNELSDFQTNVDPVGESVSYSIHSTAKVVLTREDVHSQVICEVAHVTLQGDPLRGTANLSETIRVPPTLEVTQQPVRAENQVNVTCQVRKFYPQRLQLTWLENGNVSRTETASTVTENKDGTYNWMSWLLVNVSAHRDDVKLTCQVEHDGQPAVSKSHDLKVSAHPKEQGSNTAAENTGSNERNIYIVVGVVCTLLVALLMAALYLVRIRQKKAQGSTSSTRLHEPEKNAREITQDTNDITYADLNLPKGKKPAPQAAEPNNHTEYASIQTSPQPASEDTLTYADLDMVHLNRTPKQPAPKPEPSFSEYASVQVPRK
T1 sequence (Q08722 whole entry, looked up, the tested form may be a part): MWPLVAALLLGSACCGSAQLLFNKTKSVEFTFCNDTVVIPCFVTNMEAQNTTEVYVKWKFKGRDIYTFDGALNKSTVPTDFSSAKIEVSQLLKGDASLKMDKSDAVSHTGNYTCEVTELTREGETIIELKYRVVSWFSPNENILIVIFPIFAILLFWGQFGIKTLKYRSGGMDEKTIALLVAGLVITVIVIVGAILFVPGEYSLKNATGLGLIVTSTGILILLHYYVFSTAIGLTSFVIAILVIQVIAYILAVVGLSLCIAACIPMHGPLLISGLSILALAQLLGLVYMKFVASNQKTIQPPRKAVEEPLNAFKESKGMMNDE
Sequence of Parathyroid hormone/parathyroid hormone-related peptide receptor (Homo sapiens) (Q03431 whole entry, looked up): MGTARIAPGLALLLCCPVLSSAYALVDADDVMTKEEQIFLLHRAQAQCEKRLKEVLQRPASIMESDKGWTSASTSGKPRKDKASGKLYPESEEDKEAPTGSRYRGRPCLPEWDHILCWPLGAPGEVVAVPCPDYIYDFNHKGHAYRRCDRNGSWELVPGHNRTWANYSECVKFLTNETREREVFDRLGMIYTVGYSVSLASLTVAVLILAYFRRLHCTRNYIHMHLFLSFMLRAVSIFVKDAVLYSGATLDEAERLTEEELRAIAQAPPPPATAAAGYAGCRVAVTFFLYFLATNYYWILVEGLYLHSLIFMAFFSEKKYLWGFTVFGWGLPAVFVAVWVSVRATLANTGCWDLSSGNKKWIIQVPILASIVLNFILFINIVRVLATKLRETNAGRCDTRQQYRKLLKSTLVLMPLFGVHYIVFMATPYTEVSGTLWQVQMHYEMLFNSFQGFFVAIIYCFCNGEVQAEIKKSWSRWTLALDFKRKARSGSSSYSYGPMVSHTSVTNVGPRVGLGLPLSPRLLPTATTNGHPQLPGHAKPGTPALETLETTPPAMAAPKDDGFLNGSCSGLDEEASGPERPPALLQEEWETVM
Sequence of Atrial natriuretic peptide receptor 1 (Homo sapiens) (P16066 whole entry, looked up): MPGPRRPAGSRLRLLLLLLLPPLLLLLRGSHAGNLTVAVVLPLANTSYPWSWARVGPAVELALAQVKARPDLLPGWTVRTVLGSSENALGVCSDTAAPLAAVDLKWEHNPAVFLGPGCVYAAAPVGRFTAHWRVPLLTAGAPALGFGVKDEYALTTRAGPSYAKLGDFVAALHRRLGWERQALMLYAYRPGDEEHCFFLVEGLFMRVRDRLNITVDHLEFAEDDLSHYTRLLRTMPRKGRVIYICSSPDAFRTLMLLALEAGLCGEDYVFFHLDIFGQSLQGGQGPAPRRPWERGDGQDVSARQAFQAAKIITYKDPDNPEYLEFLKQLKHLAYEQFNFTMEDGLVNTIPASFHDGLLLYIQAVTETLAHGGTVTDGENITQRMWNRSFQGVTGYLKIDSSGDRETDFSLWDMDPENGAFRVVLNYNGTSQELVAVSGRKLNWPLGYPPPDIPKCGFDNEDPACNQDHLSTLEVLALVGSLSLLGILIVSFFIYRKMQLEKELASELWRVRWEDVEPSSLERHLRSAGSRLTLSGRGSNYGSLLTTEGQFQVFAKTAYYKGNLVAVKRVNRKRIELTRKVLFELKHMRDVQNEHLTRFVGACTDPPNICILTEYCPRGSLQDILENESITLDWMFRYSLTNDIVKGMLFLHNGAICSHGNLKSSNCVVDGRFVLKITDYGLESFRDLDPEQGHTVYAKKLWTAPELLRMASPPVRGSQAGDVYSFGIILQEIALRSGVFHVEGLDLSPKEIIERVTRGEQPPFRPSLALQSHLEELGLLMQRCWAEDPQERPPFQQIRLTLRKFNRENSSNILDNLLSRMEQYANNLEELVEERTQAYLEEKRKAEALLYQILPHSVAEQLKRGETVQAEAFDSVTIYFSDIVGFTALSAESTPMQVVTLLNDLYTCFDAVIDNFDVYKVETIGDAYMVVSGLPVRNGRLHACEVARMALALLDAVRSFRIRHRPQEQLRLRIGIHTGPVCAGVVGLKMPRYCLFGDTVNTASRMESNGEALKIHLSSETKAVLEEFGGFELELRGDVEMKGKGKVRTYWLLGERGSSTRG

As to `CC(=O)OCC(=O)[C@@]12N=C(C)O[C@@H]1C[C@H]1[C@@H]3CCC4=CC(=O)C=C[C@]4(C)[C@H]3[C@@H](O)C[C@@]12C`, the call in experiment [1] and in experiment [2] was inactive. The Potency entry in [3], in [4], in experiment [5] and in [6] was “inactive” each time.

For the compound `CC(C)(C(=O)c1cccnc1)c1cccnc1`, the call in [1] and in [2] was inactive. Further, the Potency result in experiment [3], in experiment [4], in [5] and in experiment [6] was “inactive” each time.

Take `CCOC(=O)OC(C)OC1=C(C(=O)Nc2ccccn2)N(C)S(=O)(=O)c2ccccc21` (stereo unspecified): the compound was called inactive in experiment [1] and in [2]. Moreover, the Potency entry in [3], in experiment [4], in experiment [5] and in experiment [6] was “inactive” throughout.

With `CN(C)CC/C=C1\c2ccccc2Sc2ccc(Cl)cc21`, the call in [1] and in [2] was inactive. Besides, the Potency entry in [3], in [5] and in [6] was “inactive” in each case.

With `OC[C@@H](O)[C@@H](O[C@@H]1O[C@H](CO)[C@H](O)[C@H](O)[C@H]1O)[C@H](O)[C@@H](O)CO`, the call in experiment [1] and in experiment [2] was inactive. Further, the Potency entry in experiment [3], in [5] and in experiment [6] was “inactive” each time.

As for `O=C(Nc1ccc(Oc2ccc(Cl)cc2)c(Cl)c1)c1cc(I)cc(I)c1O`, the outcome in experiment [1] and in [2] was inactive. Also, the Potency entry in experiment [3], in experiment [5] and in experiment [6] was “inactive” throughout.

Turning to `O=C1[C@H]2CCCC[C@H]2C(=O)N1CCCCN1CCN(c2nsc3ccccc23)CC1`, the outcome in [1] and in experiment [2] was inactive. Further, the Potency result in [3], in [5] and in experiment [6] was “inactive” in each case.

Regarding `CC/C(=C(/CC)c1ccc(O)cc1)c1ccc(O)cc1`, the compound was classed as inactive in experiment [1] and in experiment [2]. Also, the Potency result in experiment [3], in experiment [5] and in experiment [6] was “inactive” throughout.

As for `CC(C)(CO)[C@@H](O)C(=O)NCCCO`, the compound was called inactive in experiment [1] and in [2]. Also, the Potency entry in experiment [3], in experiment [5] and in experiment [6] was “inactive” throughout.

For `C/C=C(/C(=C/C)c1ccc(O)cc1)c1ccc(O)cc1`, the call in [1] and in experiment [2] was inactive. In addition, the Potency result in experiment [3], in experiment [5] and in experiment [6] was “inactive” in each case.

With `CO/N=C1\CN(c2nc3c(cc2F)c(=O)c(C(=O)O)cn3C2CC2)CC1CN` (stereo unspecified), the compound was classed as inactive in experiment [1] and in experiment [2]. The Potency result in experiment [3], in [5] and in [6] was “inactive” throughout.

Regarding `OC[C@H]1O[C@H](O[C@]2(CCl)O[C@H](CCl)[C@@H](O)[C@@H]2O)[C@H](O)[C@@H](O)[C@H]1Cl`, the result in [1], in experiment [2] and in [7] was inactive. In addition, the Potency result in experiment [4], in experiment [5] and in [6] was “inactive” each time.

As for `C[C@@H]1C[C@H]2[C@@H]3CCC4=CC(=O)C=C[C@]4(C)[C@@]3(F)[C@@H](O)C[C@]2(C)[C@H]1C(=O)CO`, the compound was classed as inactive in experiment [1] and in experiment [2]. In addition, the Potency result in [3], in [5] and in experiment [6] was “inactive” in each case.

Consider `NCCc1ccn[nH]1`, for which the call in [1] and in experiment [2] was inactive. Also, the Potency entry in experiment [3], in experiment [5] and in experiment [6] was “inactive” each time.

Regarding `COC(=O)[C@H]1[C@H]2C[C@H]3c4[nH]c5ccccc5c4CCN3C[C@H]2CC[C@@H]1O`, the compound was called inactive in experiment [1], in experiment [2], in [8], in [9] and in [10]. The Potency result in experiment [3] and in experiment [5] was “inactive” throughout.

In the case of `CN1C(CCl)Nc2cc(Cl)c(S(N)(=O)=O)cc2S1(=O)=O` (stereo unspecified), the compound was classed as inactive in [1] and in [2]. For the same compound, the Potency entry in experiment [3], in experiment [5] and in experiment [6] was “inactive” throughout.

Take `CCCCS(=O)(=O)N[C@@H](Cc1ccc(OCCCCC2CCNCC2)cc1)C(=O)O`: the compound was called inactive in experiment [1], in experiment [2] and in experiment [7]. Further, the Potency entry in [4], in [5] and in [6] was “inactive” each time.

On to `CC(=O)OCC(=O)[C@@]1(OC(C)=O)[C@@H](C)C[C@H]2[C@@H]3C[C@H](F)C4=CC(=O)C=C[C@]4(C)[C@@]3(F)[C@@H](O)C[C@@]21C`, for which the call in experiment [1] and in experiment [2] was inactive. Also, the Potency result in experiment [3], in experiment [5] and in experiment [6] was “inactive” throughout.

For `O=C(CCCN1CCC(O)(c2ccc(Br)cc2)CC1)c1ccc(F)cc1`, the compound was classed as inactive in [1] and in experiment [2]. The Potency entry in [3], in experiment [5] and in experiment [6] was “inactive” each time.

Regarding `Cc1c2oc3c(C)ccc(C(=O)N[C@@H]4C(=O)N[C@H](C(C)C)C(=O)N5CCC[C@H]5C(=O)N(C)CC(=O)N(C)[C@@H](C(C)C)C(=O)O[C@@H]4C)c3nc-2c(C(=O)N[C@@H]2C(=O)N[C@H](C(C)C)C(=O)N3CCC[C@H]3C(=O)N(C)CC(=O)N(C)[C@@H](C(C)C)C(=O)O[C@@H]2C)c(N)c1=O` (I: T[dV]P[Sar][NMeV] / II: T[dV]P[Sar][NMeV]; ester I:1-I:C, II:1-II:C; linker I:N-II:N via Actinocin(9to1)), the result in experiment [1] and in experiment [2] was inactive. Further, the Potency result in experiment [3] and in [5] was “inactive” each time. For the same compound, the Potency in [6] was 14.9 nM (active).

In the case of `CC(CCc1ccccc1)NCC(O)c1ccc(O)c(C(N)=O)c1` (stereo unspecified), the outcome in [1], in [2], in experiment [8], in [9], in experiment [11] and in [12] was inactive. The compound was called inactive in experiment [10]. Besides, the Potency result in experiment [3], in [5] and in experiment [13] was “inactive” throughout.

On to `OC(CCN1CCCCC1)(c1ccccc1)c1ccccc1`, for which the compound was classed as inactive in experiment [1] and in [2]. Further, the Potency entry in [3], in [5] and in experiment [6] was “inactive” each time.

In the case of `CN(C)C(=S)SC(=S)N(C)C`, the compound was called inactive in experiment [1] and in experiment [2]. In addition, the Potency entry in experiment [3] and in experiment [4] was “inactive” each time. Also, the Potency in [6] was 3740 nM (active).

In the case of `O=C1OC(c2ccc(O)cc2)(c2ccc(O)cc2)c2ccccc21`, the result in [1] and in experiment [2] was inactive. Besides, the Potency entry in experiment [3], in experiment [5] and in experiment [6] was “inactive” each time.

`Oc1c(I)cc(I)c2cccnc12`: the compound was called inactive in [1] and in experiment [2]. The Potency result in experiment [3] and in [5] was “inactive” throughout.

Values taken from PubChem BioAssay (NCATS).
